These results are taken from PubChem BioAssay AID890 (National Center for Advancing Translational Sciences (NCATS), 2007).

Structures are written as SMILES. Values joined by “and” are separate entries in the source; they are usually repeats but may differ in a detail not shown here. Equal values may be shown once. Active and inactive are the calls of the source. Where a call stands in place of a potency, no number is given. Calls follow the shape of the dose curve; as a rule, active = well fitted activation curve with a large enough effect; inactive = flat fitted curve, though single readings scatter.

The nature of the experiment: Confirmation Concentration-Response Assay for Epigenetic Modulators. The settings on record: murine C127i cells, silenced GFP reporter derepression, imaging; series mostly up to 46 µM. The source says: NIH Molecular Libraries Screening Centers Network [MLSCN] NIH Chemical Genomics Center [NCGC] MLSCN Grant: 1 X01 MH079860-01 Assay Provider: Elisabeth D. Martinez, University of Texas SW Medical Center NCGC Assay Overview: The Locus Derepression assay detects the derepression of a GFP reporter that is stably integrated in a region of the genome of murine c127i mammary cells that is presumably silenced. GFP transcription in this construct is controlled by a CMV promoter, which normally is strong and constitutively active. However, this line was selected for lack of constitutive expression of the GFP protein. GFP production can be induced by incubating the cells with histone deacetylase or DNA methyltransferase inhibitors. Compounds that cause derepression of the locus to express GFP are identified by enumerating GFP positive cells using a laser-scanning microplate cytometer.
NCGC Assay Protocol Summary: Two hundred and fifty cells in 5 uL per well were dispensed into black, clear-bottom 1536-well plates. Twenty-three nL compound was transferred to the assay plate and cells were incubated 30 hours at 37 C. Medium was removed, cells were washed two times with PBS, and GFP-positive cells were enumerated as fluorescent objects between the sizes of 20 to 120 um width and depth using a laser-scanning microplate imager (Acumen Explorer Ex3, TTP Labtech) Keywords: NIH Roadmap, MLSCN, MLI, MLSMR, qHTS, NCGC, qHTS, HDAC, DNMT, HAT, DNA methyltransferases, histone acetyl transferases, histone deacetylases
On to `O=Nc1ccc(O)c2ncccc12`, for which the Potency is 2.78 µM (active).
Turning to `Cc1cc(C)n(-c2nc(N(C)C)nc(N(C)C)n2)n1`, the Potency result was “inactive”.
`Cc1cc(C)n(-c2nc(NC(C)C)nc(NC(C)(C)C)n2)n1`: the Potency result was “inactive”.
As to `COCc1cc(CN2CCN(C)CC2)c(O)c2ncccc12`, the Potency is 37.6 µM (active).
In the case of `CCNc1nc(NCC)nc(-n2nc(C)cc2C)n1`, the Potency result is “inactive”.
`Oc1ccc(COCc2ccccc2)c2cccnc12`: the Potency result was “inactive”.
To `Cc1cc(NC(c2ccccn2)c2ccc3cccnc3c2O)no1` (stereo not given) belongs 8 µM (active); to `O=C(CC(c1ccco1)S(=O)(=O)c1ccccc1)c1ccc(F)cc1` (stereo not given), “inactive”; to `CN1CCN(Cc2cc(Cl)c3cccnc3c2O)CC1`, 6.08 µM (active).
The same measure for `CC(C)C(=O)NC(c1ccc(C(C)C)cc1)c1cc(Cl)c2cccnc2c1O` (stereo not given): “inactive”.
The same measure for `O=C1OCCC1Sc1cccc2cccnc12` (stereo not given): 7.44 µM (active).
For the compound `Oc1c(C(Nc2ccccn2)c2ccco2)cc(Cl)c2cccnc12` (stereo not given), the Potency result is “inactive”.
The same measure for `COc1ccc(C(=O)NC(c2ccco2)c2cc(Cl)c3cccnc3c2O)cc1` (stereo not given): “inactive”; for `CN(C)C(=O)CSc1cccc2cccnc12`: 6.96 µM (active).
To `CC(C)C(=O)NC(/C=C/c1ccccc1)c1cc([N+](=O)[O-])c2cccnc2c1O` (stereo not given) belongs “inactive”; to `c1cnn(-c2nc(N3CCOCC3)nc(N3CCOCC3)n2)c1`, “inactive”.
For `Cc1cc(C)n(-c2nc(NC(C)C)nc(NC(C)C)n2)n1`, the Potency result is “inactive”.
For the compound `Oc1c(C(Nc2ccccn2)c2ccccn2)ccc2cccnc12` (stereo not given), the Potency was 36.2 µM (active).
Turning to `CCN(CC)c1ccc2cc(-c3nc4ccccc4[nH]3)c(=O)oc2c1`, the Potency is 0.56 µM (active).
For `CC(C)C(=O)NC(c1ccc(N(C)C)cc1)c1ccc2cccnc2c1O` (stereo not given), the Potency was 8.14 µM (active).
As to `COc1ccc(C)cc1NC(c1ccccn1)c1ccc2cccnc2c1O` (stereo not given), the Potency result is “inactive”.
`Cc1ccc2ccc(C(Nc3cccc(Cl)c3)c3ccccn3)c(O)c2n1` (stereo not given): the Potency result is “inactive”.
To `O=C(CSc1cccc2cccnc12)Nc1ccccc1` belongs “inactive”.
For the compound `COC(=O)c1cccc(NC(c2ccccn2)c2ccc3cccnc3c2O)c1` (stereo not given), the Potency result was “inactive”.
For the compound `O=C(CSc1cccc2cccnc12)NCc1ccccc1`, the Potency result was “inactive”.
As for `CCNc1nc(NCC)nc(-n2cc(C(=O)c3cc(Cl)ccc3O)cn2)n1`, the Potency result is “inactive”.
In the case of `CN1C(=S)SC(c2ccccc2)N(C)C1c1ccccc1` (stereo not given), the Potency entry is “inactive”.
The same measure for `c1ccc(Nc2nc(Nc3ccccc3)nc(-n3cccn3)n2)cc1`: “inactive”; for `CC(C)C(=O)NC(c1cccs1)c1cc(Cl)c2cccnc2c1O` (stereo not given): “inactive”.
The same measure for `CCCCC1CC1C(=O)Nc1ccc(OC)c(OC)c1` (stereo not given): 14.3 µM (active); for `Oc1c(C(Nc2ccccc2C(F)(F)F)c2ccccn2)ccc2cccnc12` (stereo not given): “inactive”; for `S=C1SCN(C2CCCC2)CN1Cc1ccco1`: “inactive”.
To `O=C(Oc1cccc2cccnc12)c1ccc(Br)o1` belongs 14.6 µM (active); to `CC(C)C(=O)NC(c1ccco1)c1ccc2cccnc2c1O` (stereo not given), 7.57 µM (active) and 4.6 µM (active); to `COc1ccc(NC(c2ccccn2)c2ccc3cccnc3c2O)cc1` (stereo not given), “inactive”.
Turning to `CC(C)C(=O)NC(c1ccco1)c1cc([N+](=O)[O-])c2cccnc2c1O` (stereo not given), the Potency entry was “inactive”.
As to `O=C(Cc1ccccc1)NC(c1ccco1)c1ccc2cccnc2c1O` (stereo not given), the Potency is 16.2 µM (active).
Regarding `COc1ccc(C(NC(=O)C(C)C)c2ccc3cccnc3c2O)cc1` (stereo not given), the Potency was 7.83 µM (active).
Regarding `CCOCc1ccc(O)c2ncccc12`, the Potency was 4.97 µM (active).
The same measure for `CC(/C=C/C(=O)NO)=C\[C@@H](C)C(=O)c1ccc(N(C)C)cc1`: 1.12 µM (active).
